Measurements published in PubChem BioAssay (NCATS).
Active and inactive are the calls of the source. Calls come from the whole dose curve; as a rule, active = well fitted curve in the direction sought with a large enough effect; inconclusive = small, poorly fitted or top-dose-only effect, or another doubt; inactive = no such curve, though single readings can be large or run the other way.

Target: Alpha-galactosidase (Coffea arabica) (UniProt Q42656)
Assay: Counterscreen for Glucocerebrosidase Inhibitors: qHTS Assay for Coffee Bean alpha-Galactosidase at pH 4.5 (AID 957);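 note: plate controls were enzyme alone for no effect and no enzyme for full effect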
Details: purified coffee bean alpha-galactosidase, fluorogenic substrate; series mostly up to 76.9 µM; activity change, negative = inhibition: at the top concentration
Description: NIH Chemical Genomics Center [NCGC]
NIH Molecular Libraries Screening Centers Network [MLSCN]
PI Name: Zheng, Wei [NIH]
Alpha-galactosidase is a homodimeric glycoprotein that hydrolyzes the terminal alpha-galactosyl moieties from glycolipids and glycoproteins. Deficiency of this enzyme results in Fabry Disease with progressive accumulation of globotriaosylceramide and other glycosphingolipids in vascular endothelial cells that causes renal failure, myocardial infarction and stroke, and premature death in patients. It has reported that the improper folding and trafficking of alpha-galactosidase resulted from the genetic mutations may account for a significant numbers of Fabry patients. […] We optimized this coffee bean alpha-galactosidase assay in 1536-well plate format as a counter-screen assay for identifying the selective small molecule inhibitors of other lysosomal enzymes.
NCGC Assay Protocol Summary:
This is a fluorogenic enzyme assay with 4-Methylumbelliferyl alpha-D-galactopyranoside as the substrate and green coffee bean […] (from Sigma-Aldrich) as the enzyme preparation. Upon the hydrolysis of this fluorogenic substrate, the resulting product, […]. 4-Methyllumbelliferone, can be excited at 365 nm and emits at 440 nm which can be detected by a standard fluorescence plate reader. Data were normalized to the controls for basal activity (without enzyme) and 100% activity (with enzyme). In the AC50 values were determined from concentration-response data modeled with the standard Hill equation.
Assay buffer: 50 mM citric acid, 0.005% Tween-20, pH 4.5. (pH 5.9 is an optimal condition for this enzyme assay. This assay in pH 4.5 is used for comparison the inhibitor activities with the human alpha-galactosidase assay)
1536-well assay protocol for the coffee bean alpha-galactosidase:
(1) Add 2 ul/well of enzyme (2 nM final)
(2) Add 23 nL compounds in DMSO solution. The final titration was 0.7 nM to 77 uM.
(3) Add 1 ul of substrate (80 uM final)
(4) Incubate at room temperature for 20 min.
(5) Add 2 ul stop solution (1M NaOH and 1M Glycine mixture, pH 10)
(6) Detect the assay plate in a ViewLux plate reader (PerkinElmer) with Ex=365 nm and Em=440nm.
Keywords: Alpha-galactosidase, Fabry Disease, pharmacological chaperone, chaperone therapy, high throughput screening, alpha-galactosidase inhibitor, MLSMR, MLSCN, NIH Roadmap, qHTS and NCGC

Chain of Alpha-galactosidase (Coffea arabica) (Q42656 whole entry, looked up): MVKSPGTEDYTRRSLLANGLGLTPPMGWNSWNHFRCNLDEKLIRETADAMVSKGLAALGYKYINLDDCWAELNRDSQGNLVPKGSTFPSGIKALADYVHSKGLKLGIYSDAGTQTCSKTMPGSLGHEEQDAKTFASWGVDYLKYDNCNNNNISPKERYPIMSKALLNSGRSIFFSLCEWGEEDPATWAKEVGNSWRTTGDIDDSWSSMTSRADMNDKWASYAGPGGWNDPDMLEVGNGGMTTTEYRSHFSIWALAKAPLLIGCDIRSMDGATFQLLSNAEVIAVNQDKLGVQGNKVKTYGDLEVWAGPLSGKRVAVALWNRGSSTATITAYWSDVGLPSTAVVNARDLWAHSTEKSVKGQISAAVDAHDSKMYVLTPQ

Row | Structure (SMILES) | activity change, negative = inhibition | outcome
1 | C=CCN1CCc2c(cc(O)c(O)c2Br)[C@H](c2ccccc2)C1 | -2.81% (inactive) | 
2 | Oc1cc2c(c(Cl)c1O)CCNC[C@H]2c1ccccc1 | -1.33% (inactive) | 
3 | O=C1c2c(O)cc(O)cc2O[C@@H](c2ccc(O)c(O)c2)[C@H]1O | -4.4% (inactive) | 
4 | Nc1ncnc2c1c(-c1ccc(Oc3ccccc3)cc1)cn2C1CCCC1 | -3.65% (inactive) | 
5 | NC(=S)c1ccc[n+]([C@@H]2O[C@@H](COP(=O)([O-])OP(=O)(O)OC[C@@H]3O[C@@H](n4cnc5c(N)ncnc54)[C@@H](OP(=O)(O)O)[C@H]3O)[C@@H](O)[C@H]2O)c1 | 0.412% (inactive) | 
6 | CCCCC#Cc1nc(N)c2ncn([C@@H]3O[C@@H](C(=O)NCC)[C@H](O)[C@@H]3O)c2n1 | -1.71% (inactive) | 
7 | O=C(O)c1cc(=O)c2ccc(Cl)cc2[nH]1 | -1.81% (inactive) | 
8 | C=C(C)[C@@H]1CC=C(C(=O)O)CC1 | -0.41% (inactive) | 
9 | Cc1ccc(C(=O)O[C@@H](C(=O)O)[C@@H](OC(=O)c2ccc(C)cc2)C(=O)O)cc1 (tested in a mixture with another compound) | 0.179% (inactive) | 
10 | COc1ccc(CCN(C)CCC[C@@](C#N)(c2ccc(OC)c(OC)c2)C(C)C)cc1OC | -0.704% (inactive) | 
11 | O=C(/C=C\c1ccc(O)c(O)c1)OCCc1ccccc1 | -3.56% (inactive) | 
12 | CCCCCCCCCCCCCCCCCCNC(=O)OC[C@@H](COP(=O)([O-])OCC[n+]1ccsc1)OC | -0.355% (inactive) | 
13 | N[C@]1(C(=O)O)CCc2cc(C(=O)O)ccc21 | 0.409% (inactive) | 
14 | Nc1ncnc2c1ncn2[C@@H]1O[C@@H](C(=O)NC2CC2)[C@H](O)[C@@H]1O | -0.751% (inactive) | 
15 | COC(=O)[C@H]1[C@H]2C[C@H]3c4[nH]c5ccccc5c4CCN3C[C@@H]2CC[C@@H]1O |  | inactive
16 | CCN(c1nc(N)c(C(=O)N=C(N)N)nc1Cl)C(C)C | -3.48% (inactive) | 
17 | O=C(Cc1ccc(Cl)c(Cl)c1)OCCN1CCCC1 | 2.19% (inactive) | 
18 | COc1cc2nc(N3CCN(C(=O)[C@H]4CCCO4)CC3)nc(N)c2cc1OC | 5.8% (inactive) | 
19 | CCN(Cc1ccncc1)C(=O)[C@@H](CO)c1ccccc1 | 1.95% (inactive) | 
20 | CCCN1C[C@@H](CSC)C[C@H]2c3cccc4[nH]cc(c34)C[C@@H]21 | -2.6% (inactive) | 

Row | Structure (SMILES) | activity change, negative = inhibition | outcome
21 | CCn1c(=O)c2[nH]c(-c3ccccc3)nc2n(CC)c1=O | -3.86% (inactive) | 
22 | CN1[C@@H](CC(=O)c2ccccc2)CCC[C@@H]1C[C@@H](O)c1ccccc1 | 0.162% (inactive) | 
23 | CCCN1CCc2cccc3c2[C@@H]1Cc1ccc(O)c(O)c1-3 | -2.21% (inactive) | 
24 | C[C@@H](C(=O)O)c1cccc(C(=O)c2ccccc2)c1 | 2.74% (inactive) | 
25 | O=C(O)[C@H]1CCCNC1 | -3.62% (inactive) | 
26 | OC[C@@H]1O[C@H](O)[C@@H](Cl)[C@H](O)[C@@H]1O | -0.359% (inactive) | 
27 | CCCC(=O)NCCc1c2n(c3ccc(OC)cc13)Cc1ccccc1-2 | -4.29% (inactive) | 
28 | C[C@H](N=C(NC#N)Nc1ccncc1)C(C)(C)C | 0.516% (inactive) | 
29 | Cc1ccccc1N1CCN(S(=O)(=O)C[C@@]23CC[C@H](C[C@H]2NC(=O)[C@@H](N)CCS(C)(=O)=O)C3(C)C)CC1 | 2.63% (inactive) | 
30 | O=[N+]([O-])c1ccc(O[C@H]2O[C@@H](CO)[C@@H](O)[C@@H](O)[C@@H]2F)c([N+](=O)[O-])c1 | -4.89% (inactive) | 
31 | O=C1OC(=O)[C@@H]2[C@@H]1[C@@H]1CC[C@H]2O1 | 4.14% (inactive) | 
32 | Oc1cc(O)cc(/C=C\c2ccc(O)c(O)c2)c1 | -5.37% (inactive) | 
33 | C=CCN1CCc2cccc3c2[C@@H]1Cc1ccc(O)c(O)c1-3 | -6.04% (inactive) | 
34 | O=S(=O)(NCCNC/C=C\c1ccc(Br)cc1)c1cccc2cnccc12 | 1.51% (inactive) | 
35 | CCCCCCCCCC[Si](C)(C)CCC(=O)N[C@@H](Cc1ccc(C)cc1)c1ccccc1 | -1.86% (inactive) | 
36 | CN1CCc2cccc3c2[C@@H]1Cc1ccc(O)c(O)c1-3 | -2.52% (inactive) | 
37 | CC(N)=NCc1cccc(CN)c1 | 3.21% (inactive) | 
38 | C=CCN1CC[C@]23c4c5ccc(O)c4O[C@@H]2C(=O)CC[C@@]3(O)[C@H]1C5 | -2.45% (inactive) | 
39 | C[C@@]12C(=O)OC(=O)[C@@]1(C)[C@H]1CC[C@@H]2O1 | -1.88% (inactive) | 
40 | C[C@@H]1COc2c(N3CCN(C)CC3)c(F)cc3c(=O)c(C(=O)O)cn1c23 | -0.198% (inactive) | 
